# D1 agonist: human D1 receptor agonism; P21728; HEK293 T-REx D1 cells, calcium flux, agonist mode; activation, % at 2 µM; hit rate 1% among 360,000; further: 0% is about no effect
# Target sequence (P21728 whole entry, looked up): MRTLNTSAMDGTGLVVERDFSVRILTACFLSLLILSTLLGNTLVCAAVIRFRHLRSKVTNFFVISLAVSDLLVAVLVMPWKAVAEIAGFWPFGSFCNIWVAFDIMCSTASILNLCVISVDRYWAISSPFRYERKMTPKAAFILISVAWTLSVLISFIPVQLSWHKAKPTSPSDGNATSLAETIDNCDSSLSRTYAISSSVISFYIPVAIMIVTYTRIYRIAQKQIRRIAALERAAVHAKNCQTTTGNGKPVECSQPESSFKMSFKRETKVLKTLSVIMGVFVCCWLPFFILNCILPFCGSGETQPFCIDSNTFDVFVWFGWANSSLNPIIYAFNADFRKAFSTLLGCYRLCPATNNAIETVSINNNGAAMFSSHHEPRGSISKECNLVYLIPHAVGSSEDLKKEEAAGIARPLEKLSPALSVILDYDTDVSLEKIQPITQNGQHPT
#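 Tetracycline-induced HEK293 TREx D1 cells, force-coupled to calcium signalling, were dye-loaded with a no-wash calcium kit. Compound was pin-added after a 10 s baseline. Fluorescence was read kinetically at 1 cycle/s for 180 s, with calcium rises flagged as agonism.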
# D1 antag: blocks dopamine activation of the human D1 receptor; activity change, negative = inhibition, % at 10 µM; P21728; HEK293 TREx D1 cells, calcium flux, dopamine EC80; stronger effect = lower value; hit rate 3.2% among 360,000; in the data active means activity change below about -30%; further: on the % scale 0 is the no-effect control and ±100 the full control effect
#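 Cells carrying a force-coupled, tetracycline-inducible human D1 receptor report calcium flux. Each well gets a 10 s baseline, compound with 180 s monitoring, then an EC80 dopamine stimulus with a second 180 s kinetic read.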
# TRHR ag: activates the human TRH receptor; TRHR cells, calcium flux fluo-8, FDSS agonist mode; activation, % at 2 µM; hit rate 0.18% among 360,000; AID 493084; further: 0% is about no effect
#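 Read-out: compound-evoked intracellular calcium rise in TRHR cells, fluo-8 dye, kinetic FDSS fluorescence at 1 s/cycle following a 10-cycle baseline. Cells cultured overnight before dye loading (30 min–1.5 h, RT).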
# D1 PAM: enhances dopamine response at the human D1 receptor. AID 504651. hit rate 0.036% among 360,000. potentiation, % at 10 µM. P21728. HEK293 TREx D1 cells, calcium flux, dopamine EC20 potentiation; in the data active means potentiation above about 30%; further: 0% is about no effect
# TRHR enhancer: allosterically enhances the human TRH receptor. P34981. TRHR cells, fluo-8 calcium fluorescence, EC20 TRH enhancement. enhancement, % at 2 µM. hit rate 0.66% among 360,000. AID 493056; in the data active means enhancement above about 30%; further: 0% is about no effect
#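 Enhancer read-out: after compound pinning and an initial kinetic agonist-mode read, an EC20 of TRH (10 nM final) was injected and fluo-8 calcium signal (Ex 480/Em 530) followed at 1 s/cycle for 100 cycles in TRHR-expressing cells.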
# * = called active by the depositor; · = no result given; ! = not active in a repeat. Hits are enriched below; roughly 4.7% of the tested compounds scored in any of these assays. Unless noted, no stated cut-off is given here; in the data, active means activation above about 30%; inactive means the rest.
SMILES,D1 agonist,D1 antag,TRHR ag,D1 PAM,TRHR enhancer
CC(C)Cn1c(=S)[nH]c2cc(C(=O)NCc3ccccc3F)ccc2c1=O,14,-33*,0,-6,-1
CCn1c(C)nc2cc(C(=O)OC(C(F)(F)C(F)F)C(F)(F)C(F)F)ccc21,17,-37*,-1,-3,8
O=C(Cc1ccc(S(=O)(=O)N2CCOCC2)s1)N1CCN(c2cccc(C(F)(F)F)c2)CC1,14,-32*,0,-6,-2
CCN(CC)c1ccc(NC(=O)CN2CCN(c3nc(C)cc(C)n3)CC2)cc1,13,-33*,-1,0,6
COc1cc(/C=C2\SC(=S)N(C(C(=O)O)c3ccccc3)C2=O)ccc1O (stereo unspecified),82*,16,50*,13,0
CC(OC(=O)C1CCN(c2ccc(C(F)(F)F)cn2)CC1)C(=O)Nc1ccc(S(N)(=O)=O)cc1 (stereo unspecified),1,-3,-1,-8,28
C=CCn1cc(/C=C/c2cc[n+](C)cc2)c2ccccc21,38*,1,6,-5,0
Cc1c(C(=O)NCC2CCCO2)oc2ccccc12 (stereo unspecified),0,-31*,0,·,2
COc1cc(NC(=O)c2ccccn2)cc(OC)c1OC,0,17,0,-2,30*
CCOC(=O)CN1CCC(c2cc(-c3ccc(Cl)cc3)n[nH]2)CC1,13,-23,3,-6,-2
CCOC(=O)c1cc(-c2ccccc2)n(CCCC(=O)Nc2ccc(C)cc2C)c1C,6,-17,1,-6,2
CCOc1ccc(CC(=O)NCCc2sc3nc(-c4ccc(OC)cc4)nn3c2C)cc1,0,·,0,-1,-3
CCc1cc(=O)oc2c(C)c(O[C@@H]3O[C@H](CO)[C@@H](O)[C@H](O)[C@H]3O)ccc12,3,3,0,1,0
O=C(Nc1nnc(S(=O)(=O)N2CCCCC2)s1)c1cccc(Br)c1,30*,-5,1,-4,-1
O=C(CN1CCOCC1)c1c[nH]c2ccccc12,5,-1,1,2,-2
CCCCCCCCNC(C)C(O)c1ccc(SC(C)C)cc1 (stereo unspecified),50*,8,0,4,13
COc1ccc(N2CCN(C(=O)C3CCN(S(=O)(=O)c4cccc5nonc45)CC3)CC2)cc1,5,-11,0,-2,4
O=C(O)c1ccc(-c2ccc(/C=c3/sc4nc5ccccc5n4c3=O)o2)cc1Cl,48*,-20,55*,-5,5
Cc1ccc(NC(=O)COc2coc(CN3c4ccccc4CC3C)cc2=O)c(C)c1 (stereo unspecified),3,-14,0,-11,3
Cc1ccc(S(=O)(=O)N(C)C)cc1NC(=O)Nc1ccccc1F,5,-43*,-1,-11,1
COc1ccccc1C(=O)NNC(=S)NC(=O)c1cc(OC)c(OC)c(OC)c1,11,0,0,-4,-4
CN1CCCN(C(=O)CC(c2ccccc2)c2ccccc2)CC1,0,8,-1,-4,-1
COc1cccc(-c2ccc(NC(=O)C3CCCN(Cc4cnc(C)n4C)C3)cc2)c1 (stereo unspecified),5,-4,1,-17,-5
CCCCCC/C(=N\NS(C)(=O)=O)c1ccccc1,-1,-68*,0,29,0
O=C1NC(=S)S/C1=C/c1ccc(OC(=O)c2ccco2)cc1,11,-30*,-1,-7,0
SMILES,D1 agonist,D1 antag,TRHR ag,D1 PAM,TRHR enhancer
Nc1c(C(=O)c2ccc3c(c2)OCO3)sc(Nc2ccccc2F)c1S(=O)(=O)c1ccccc1,21,4,1,-1,-2
COc1ccc(NC(=O)CSc2nnc(NC(=O)C3CC3)s2)cc1OC,1,-36*,1,-13,14
CCC1CCCCN1CCCNC(=O)c1cn(CC)c2ccc(S(=O)(=O)N(C)C3CCCCC3)cc2c1=O (stereo unspecified),0,-38*!,0,-4,7
C=CCOc1ccccc1CN1CCC(Oc2cc(C(=O)NC3CC3)ccc2OC)CC1,1,-74*,0,-9,-4
CCC(CC)C(=O)Nc1ccc2nc(SCC(=O)N3CCc4ccccc43)sc2c1,3,7,0,-2,10
COc1ccc(-c2cc(C(F)(F)F)nc(NCc3ccccc3)n2)cc1OC,1,7,0,0,-4
CCOC(=O)N1CCN(C(=O)c2c[nH]c3ccc(S(=O)(=O)N(C)c4ccc(F)cc4)cc3c2=O)CC1,-1,1,0,-4,0
CCOc1ccc2c(c1)ncn2Cc1ccccc1,3,-12,-1,-3,-13
COc1ccc(NC(=O)Nc2cccc(-c3cn4cccnc4n3)c2)cc1,-1,-1,-1,-2,-4
Brc1cccc(-c2nnn3c2nc(N2CCCCC2)c2ccccc23)c1,4,15,1,-1,-1
CC1(c2ccc(OC(F)F)cc2)NC(=O)N(CC(=O)NC2CCCCC2)C1=O (stereo unspecified),9,12,1,6,1
COc1ccccc1NC(=O)CSc1ncn[nH]1,6,4,0,2,9
O=C(Cn1nnc(-c2ccc(Cl)cc2)n1)NC1CCN(Cc2ccccc2)CC1,37*,-59*,0,-10,-2
NNC(=O)c1cc(O)c(O)c(O)c1,-1,-36*,0,-11,-5
Cc1ccc(C)c(Nc2nnc(-n3nc(C)cc3C)c3ccccc23)c1,5,-15,-1,1,-3
Nn1c(SCC(=O)Nc2ccc(F)c(F)c2)nnc1C1CCCCC1,4,-53*,0,-6,-2
COc1ccc(/C=C/C(=O)NC(=S)NNC(=O)c2c(-c3ccccc3)noc2C)cc1,3,6,1,-10,7
CC(C)(C)c1ccc(OCC(=O)N2CCCCCC2)c(Br)c1,10,-35*,0,-13,8
COc1ccc(N=C2NC(=O)S/C2=C\c2ccc(N(C)C)cc2)cc1,67*,-5,17,2,-5
CC(C)CCn1c(N2CCOCC2)nc2c1c(=O)n(CC(N)=O)c(=O)n2C,1,-58*,1,-10,6
COc1ccc(CCNC(=O)C(=O)Nc2ccc(C)cc2)cc1OC,2,-4,0,-5,-6
CCOC(=O)c1ccc(NC(=S)N(CCCN2CCN(CC)CC2)Cc2cccs2)cc1,49*,-30,0,-7,6
Cc1ccc(Cn2c(C)c3cnn(CC(=O)N4CCN(c5ccc(F)cc5)CC4)c(=O)c3c2C)cc1,4,1,-1,-5,12
CN(Cc1ccccc1)C1CCCN(C(=O)c2ccc(Cl)s2)C1 (stereo unspecified),2,-31*,0,-9,1
CC(C)C(NS(=O)(=O)c1ccc2c(c1)oc(=O)n2C)C(=O)NCCc1ccc(Cl)cc1 (stereo unspecified),2,20,0,0,-11
